Laboratory results: PMC7862700, “An all-to-all approach to the identification of sequence-specific readers for epigenetic DNA modifications on cytosine”

Molecular target: T1, FEV (Homo sapiens, UniProt Q99581 1-238)
T1 sequence: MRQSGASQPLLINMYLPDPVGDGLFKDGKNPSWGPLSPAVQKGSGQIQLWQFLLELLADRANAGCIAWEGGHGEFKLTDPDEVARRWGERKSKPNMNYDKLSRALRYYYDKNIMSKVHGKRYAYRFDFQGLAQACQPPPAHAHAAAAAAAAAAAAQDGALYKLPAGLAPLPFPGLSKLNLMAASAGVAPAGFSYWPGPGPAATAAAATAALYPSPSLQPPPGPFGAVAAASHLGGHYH
Test: DAPPL (digital affinity profiling via proximity ligation, sequencing); 10 mM Tris-HCl pH 7.5, 50 mM NaCl, 1 mM DTT, 4% glycerol, room temperature, 30 min; GST-TFs on glutathione beads, 16-mer random dsDNA library, 0.1% formaldehyde crosslink after washing; high values mean tight binding
Conditions: protein: recombinant; tags: N-terminal GST; dsDNA, one strand shown
How it was run: (§1)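 Yeast served to express human transcription factors as GST fusions, which were then captured on glutathione beads and labelled with DNA barcodes. Pooled with a tag-only sample, they were incubated with 200 nmole of a 16-mer random double-stranded DNA library for 30 min at room temperature in Tris/NaCl/DTT/glycerol buffer, washed, crosslinked with 0.1% formaldehyde, ligated by proximity, amplified by PCR and sequenced. Dividing each hexamer's read frequency for a factor by its frequency for the tag-only sample gives the binding signal.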

Sequence | binding signal
TCTTCG | 1.49 fold enrichment (6-mer frequency, TF over GST control)
GCTTTG | 1.08 fold enrichment (6-mer frequency, TF over GST control)
TCTCTG | 1.53 fold enrichment (6-mer frequency, TF over GST control)
TAAAAG | 1.08 fold enrichment (6-mer frequency, TF over GST control)
CCTTAA | 1.33 fold enrichment (6-mer frequency, TF over GST control)
CTTTTT | 1.35 fold enrichment (6-mer frequency, TF over GST control)
CTTCAA | 1.33 fold enrichment (6-mer frequency, TF over GST control)
ACTAAA | 1.24 fold enrichment (6-mer frequency, TF over GST control)
ATATCC | 5.87 fold enrichment (6-mer frequency, TF over GST control)
AATCTC | 1.23 fold enrichment (6-mer frequency, TF over GST control)
TACCCG | 1.39 fold enrichment (6-mer frequency, TF over GST control)
CCTGTT | 1.67 fold enrichment (6-mer frequency, TF over GST control)
TTTTCC | 1.74 fold enrichment (6-mer frequency, TF over GST control)
AAAACT | 1.16 fold enrichment (6-mer frequency, TF over GST control)
TAATAC | 1.12 fold enrichment (6-mer frequency, TF over GST control)
GACTTC | 3.36 fold enrichment (6-mer frequency, TF over GST control)
ATGGCA | 1.44 fold enrichment (6-mer frequency, TF over GST control)
TCCGAC | 1.68 fold enrichment (6-mer frequency, TF over GST control)
TTACAG | 1.14 fold enrichment (6-mer frequency, TF over GST control)
AATTTC | 1.93 fold enrichment (6-mer frequency, TF over GST control)

Sequence | binding signal
ACCAAT | 1.25 fold enrichment (6-mer frequency, TF over GST control)
TAACAC | 1.24 fold enrichment (6-mer frequency, TF over GST control)
TTAGGG | 1.13 fold enrichment (6-mer frequency, TF over GST control)
CTACAC | 1.27 fold enrichment (6-mer frequency, TF over GST control)
CTAGCT | 1.29 fold enrichment (6-mer frequency, TF over GST control)
ATCCAT | 1.24 fold enrichment (6-mer frequency, TF over GST control)
TAGTAC | 1.16 fold enrichment (6-mer frequency, TF over GST control)
TTTGAA | 1.13 fold enrichment (6-mer frequency, TF over GST control)
AACCTA | 1.08 fold enrichment (6-mer frequency, TF over GST control)
GATGTT | 1.22 fold enrichment (6-mer frequency, TF over GST control)
CCTTAG | 1.28 fold enrichment (6-mer frequency, TF over GST control)
CGCGCT | 1.11 fold enrichment (6-mer frequency, TF over GST control)
CATCTA | 1.14 fold enrichment (6-mer frequency, TF over GST control)
TCTATT | 1.22 fold enrichment (6-mer frequency, TF over GST control)
CTATTT | 1.68 fold enrichment (6-mer frequency, TF over GST control)
TTCAGG | 1.05 fold enrichment (6-mer frequency, TF over GST control)
GCTATA | 1.14 fold enrichment (6-mer frequency, TF over GST control)
CTCATT | 1.44 fold enrichment (6-mer frequency, TF over GST control)
CAATTT | 1.5 fold enrichment (6-mer frequency, TF over GST control)

Molecular target: ETV5 (Homo sapiens, UniProt P41161 1-510)
Sequence (P41161 whole entry): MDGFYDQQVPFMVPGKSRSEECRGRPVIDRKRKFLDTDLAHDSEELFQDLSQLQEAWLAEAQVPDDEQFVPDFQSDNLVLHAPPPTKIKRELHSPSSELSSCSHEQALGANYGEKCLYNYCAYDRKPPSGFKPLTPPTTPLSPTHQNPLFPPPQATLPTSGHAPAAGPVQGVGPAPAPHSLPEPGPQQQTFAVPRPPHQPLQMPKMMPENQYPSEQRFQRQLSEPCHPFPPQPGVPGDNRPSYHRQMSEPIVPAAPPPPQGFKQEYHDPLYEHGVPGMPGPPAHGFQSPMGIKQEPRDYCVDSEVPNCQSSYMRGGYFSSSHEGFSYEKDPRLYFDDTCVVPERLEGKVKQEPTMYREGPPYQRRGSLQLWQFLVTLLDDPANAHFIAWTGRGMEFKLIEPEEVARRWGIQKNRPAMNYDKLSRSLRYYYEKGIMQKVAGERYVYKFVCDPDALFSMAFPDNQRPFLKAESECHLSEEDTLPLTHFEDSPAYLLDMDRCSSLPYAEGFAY
Test: as above
Conditions: protein: recombinant; tags: N-terminal GST; dsDNA, one strand shown
How it was run: as §1

Sequence | binding signal
TCTTCG | 1.51 fold enrichment (6-mer frequency, TF over GST control)
GCTTTG | 1.11 fold enrichment (6-mer frequency, TF over GST control)
TCTCTG | 1.43 fold enrichment (6-mer frequency, TF over GST control)
TAAAAG | 1.19 fold enrichment (6-mer frequency, TF over GST control)
CCTTAA | 1.25 fold enrichment (6-mer frequency, TF over GST control)
CTTTTT | 1.28 fold enrichment (6-mer frequency, TF over GST control)
CTTCAA | 1.28 fold enrichment (6-mer frequency, TF over GST control)
ACTAAA | 1.24 fold enrichment (6-mer frequency, TF over GST control)
ATATCC | 2.97 fold enrichment (6-mer frequency, TF over GST control)
AATCTC | 1.37 fold enrichment (6-mer frequency, TF over GST control)
TACCCG | 1.5 fold enrichment (6-mer frequency, TF over GST control)
CCTGTT | 1.79 fold enrichment (6-mer frequency, TF over GST control)
TTTTCC | 1.92 fold enrichment (6-mer frequency, TF over GST control)
AAAACT | 1.15 fold enrichment (6-mer frequency, TF over GST control)
TAATAC | 1.04 fold enrichment (6-mer frequency, TF over GST control)
GACTTC | 2.51 fold enrichment (6-mer frequency, TF over GST control)
ATGGCA | 1.28 fold enrichment (6-mer frequency, TF over GST control)
TCCGAC | 1.44 fold enrichment (6-mer frequency, TF over GST control)
TTACAG | 1.2 fold enrichment (6-mer frequency, TF over GST control)
AATTTC | 1.8 fold enrichment (6-mer frequency, TF over GST control)

Sequence | binding signal
ACCAAT | 1.24 fold enrichment (6-mer frequency, TF over GST control)
TAACAC | 1.23 fold enrichment (6-mer frequency, TF over GST control)
TTAGGG | 1.16 fold enrichment (6-mer frequency, TF over GST control)
CTACAC | 1.26 fold enrichment (6-mer frequency, TF over GST control)
CTAGCT | 1.31 fold enrichment (6-mer frequency, TF over GST control)
ATCCAT | 1.17 fold enrichment (6-mer frequency, TF over GST control)
TAGTAC | 1.14 fold enrichment (6-mer frequency, TF over GST control)
TTTGAA | 1.26 fold enrichment (6-mer frequency, TF over GST control)
AACCTA | 1.03 fold enrichment (6-mer frequency, TF over GST control)
GATGTT | 1.31 fold enrichment (6-mer frequency, TF over GST control)
CCTTAG | 1.18 fold enrichment (6-mer frequency, TF over GST control)
CGCGCT | 1.17 fold enrichment (6-mer frequency, TF over GST control)
CATCTA | 1.15 fold enrichment (6-mer frequency, TF over GST control)
TCTATT | 1.3 fold enrichment (6-mer frequency, TF over GST control)
CTATTT | 1.64 fold enrichment (6-mer frequency, TF over GST control)
TTCAGG | 1.13 fold enrichment (6-mer frequency, TF over GST control)
GCTATA | 1.18 fold enrichment (6-mer frequency, TF over GST control)
CTCATT | 1.41 fold enrichment (6-mer frequency, TF over GST control)
CAATTT | 1.29 fold enrichment (6-mer frequency, TF over GST control)

Molecular target: HSF1 (Homo sapiens, UniProt Q00613 1-529)
Sequence (Q00613 whole entry): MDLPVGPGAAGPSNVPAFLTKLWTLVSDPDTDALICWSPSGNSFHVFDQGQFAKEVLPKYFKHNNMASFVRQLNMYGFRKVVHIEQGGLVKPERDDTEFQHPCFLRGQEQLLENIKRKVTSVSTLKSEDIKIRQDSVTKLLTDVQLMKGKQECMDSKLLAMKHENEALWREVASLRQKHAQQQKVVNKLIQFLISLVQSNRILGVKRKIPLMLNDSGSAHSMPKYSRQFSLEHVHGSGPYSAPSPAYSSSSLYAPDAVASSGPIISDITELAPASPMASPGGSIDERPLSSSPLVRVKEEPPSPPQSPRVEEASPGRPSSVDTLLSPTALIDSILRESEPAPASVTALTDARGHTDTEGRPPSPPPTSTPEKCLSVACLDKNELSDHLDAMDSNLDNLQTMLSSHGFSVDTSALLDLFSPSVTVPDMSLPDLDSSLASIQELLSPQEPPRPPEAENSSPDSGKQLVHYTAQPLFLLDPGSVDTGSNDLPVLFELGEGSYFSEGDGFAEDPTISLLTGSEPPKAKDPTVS
Test: as above
Conditions: protein: recombinant; tags: N-terminal GST; chain copies: 3; dsDNA, one strand shown
How it was run: as §1

Sequence | binding signal
TCTTCG | 1.97 fold enrichment (6-mer frequency, TF over GST control)
GCTTTG | 1.23 fold enrichment (6-mer frequency, TF over GST control)
TCTCTG | 1.73 fold enrichment (6-mer frequency, TF over GST control)
TAAAAG | 1.43 fold enrichment (6-mer frequency, TF over GST control)
CCTTAA | 1.62 fold enrichment (6-mer frequency, TF over GST control)
CTTTTT | 1.23 fold enrichment (6-mer frequency, TF over GST control)
CTTCAA | 1.38 fold enrichment (6-mer frequency, TF over GST control)
ACTAAA | 1.37 fold enrichment (6-mer frequency, TF over GST control)
ATATCC | 1.31 fold enrichment (6-mer frequency, TF over GST control)
AATCTC | 2.13 fold enrichment (6-mer frequency, TF over GST control)
TACCCG | 1.25 fold enrichment (6-mer frequency, TF over GST control)
CCTGTT | 1.2 fold enrichment (6-mer frequency, TF over GST control)
TTTTCC | 1.73 fold enrichment (6-mer frequency, TF over GST control)
AAAACT | 1.18 fold enrichment (6-mer frequency, TF over GST control)
TAATAC | 1.63 fold enrichment (6-mer frequency, TF over GST control)
GACTTC | 1.23 fold enrichment (6-mer frequency, TF over GST control)
ATGGCA | 1.1 fold enrichment (6-mer frequency, TF over GST control)
TCCGAC | 1.23 fold enrichment (6-mer frequency, TF over GST control)
TTACAG | 1.44 fold enrichment (6-mer frequency, TF over GST control)
AATTTC | 1.89 fold enrichment (6-mer frequency, TF over GST control)

Sequence | binding signal
ACCAAT | 1.16 fold enrichment (6-mer frequency, TF over GST control)
TAACAC | 1.2 fold enrichment (6-mer frequency, TF over GST control)
TTAGGG | 1.48 fold enrichment (6-mer frequency, TF over GST control)
CTACAC | 1.11 fold enrichment (6-mer frequency, TF over GST control)
CTAGCT | 1.53 fold enrichment (6-mer frequency, TF over GST control)
ATCCAT | 1.23 fold enrichment (6-mer frequency, TF over GST control)
TAGTAC | 1.25 fold enrichment (6-mer frequency, TF over GST control)
TTTGAA | 1.24 fold enrichment (6-mer frequency, TF over GST control)
AACCTA | 1.18 fold enrichment (6-mer frequency, TF over GST control)
GATGTT | 1.18 fold enrichment (6-mer frequency, TF over GST control)
CCTTAG | 1.2 fold enrichment (6-mer frequency, TF over GST control)
CGCGCT | 1.11 fold enrichment (6-mer frequency, TF over GST control)
CATCTA | 1.47 fold enrichment (6-mer frequency, TF over GST control)
TCTATT | 1.43 fold enrichment (6-mer frequency, TF over GST control)
CTATTT | 1.45 fold enrichment (6-mer frequency, TF over GST control)
TTCAGG | 1.22 fold enrichment (6-mer frequency, TF over GST control)
GCTATA | 1.08 fold enrichment (6-mer frequency, TF over GST control)
CTCATT | 1.36 fold enrichment (6-mer frequency, TF over GST control)
CAATTT | 1.15 fold enrichment (6-mer frequency, TF over GST control)
